Results reported in the supplement of paper PMC12636033.
± gives the standard deviation of the averaged measurements. The full ranking holds about 33,000 sequences; the median of “E-score (rank enrichment, -0.5 to 0.5)” is about -0.0043, and the highest 2% start at about 0.24. This is one part of a sample in which the highest values are shown more often than they occur.

tested on: 2Sp-muMax20 (muMax20 with two 2,6-bis(methyl)pyridine Cys staples); experiment: PBM 8-mer E-score (E-score (rank enrichment, -0.5 to 0.5)); higher = stronger preferential binding
Method: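 Protein binding microarray (universal PBM chip covering all 10-mers in fixed probe flanks) with chemically synthesized human Max(13-93) bHLH-LZ analogs (not full-length Max) bearing noncanonical residues (hArg, Tha, Aib, Nle at 65) and aromatic Cys staples. Read-out per 8-mer (and its reverse complement): E-score (rank-based enrichment, -0.5 to 0.5) and Z-score of median probe intensity.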

| Sequence | PBM 8-mer E-score |
| --- | --- |
| AGGATCAA | -0.0715 ± 0.043 |
| ATTAATGA | 0.276 ± 0.074 |
| AATTGCCG | -0.00487 ± 0.03 |
| CTCGTTAA | 0.0752 ± 0.0062 |
| ATTCGAGA | 0.239 ± 0.052 |
| ACAATTAT | 0.139 ± 0.091 |
| CAATATTA | 0.19 ± 0.058 |
| ATCCTCTA | -0.0199 ± 0.026 |
| AATAAAAA | 0.258 ± 0.0034 |
| AGAACACC | 0.0163 ± 0.039 |
| GACGTGTA | -0.0461 ± 0.043 |
| ACATGTGA | 0.312 ± 0.0028 |
| AACCATTA | 0.293 ± 0.0072 |
| CGGGTCAC | -0.118 ± 0.034 |
| AAACGTGT | 0.077 ± 0.06 |
| ATAACGTC | 0.138 ± 0.029 |
| AACATGCT | 0.126 ± 0.0074 |
| CACGTGGA | 0.398 ± 0.033 |
| ATATAACC | 0.134 ± 0.069 |
| CTGGGCGA | -0.174 ± 0.045 |
| AACAATTA | 0.246 ± 0.078 |
| AATTAAGA | 0.214 ± 0.0075 |
| GCTAGCTA | -0.00454 ± 0.02 |
| GCCCCTCC | 0.237 ± 0.036 |
| ATATTTAC | 0.159 ± 0.032 |

| Sequence | PBM 8-mer E-score |
| --- | --- |
| CCACAGTA | 0.0513 ± 0.067 |
| AGCACATA | 0.0303 ± 0.1 |
| ACGTGGAT | 0.2668 ± 0.0015 |
| ATATTTTA | 0.245 ± 0.02 |
| CTTCTTAA | 0.126 ± 0.15 |
| ACCGGCAT | -0.121 ± 0.029 |
| AATGCTGT | -0.0251 ± 0.073 |
| CATAATTA | 0.253 ± 0.034 |
| ACCCTATA | -0.0592 ± 0.015 |
| AGGGGACT | -0.0296 ± 0.079 |
| CAACTCGA | -0.0837 ± 0.0059 |
| TAACTATA | 0.255 ± 0.07 |
| ACTATTAA | 0.157 ± 0.022 |
| ACCACGGT | -0.234 ± 0.057 |
| CGGATAGC | -0.0994 ± 0.018 |
| GCTTTTCA | 0.0545 ± 0.063 |
| ATCCAAGA | -0.0976 ± 0.054 |
| TCAATGGA | -0.0717 ± 0.0065 |
| CTGCTCGC | -0.104 ± 0.0046 |
| GCCTCCCA | -0.214 ± 0.05 |
| GTGCATTA | 0.156 ± 0.042 |
| CCATATAA | 0.0911 ± 0.065 |
| CATCGTGA | -0.256 ± 0.15 |
| ATGGGCGA | 0.0316 ± 0.058 |
| ATTAGAAT | 0.248 ± 0.033 |

| Sequence | PBM 8-mer E-score |
| --- | --- |
| ATGTCATA | 0.189 ± 0.012 |
| GTGGTAAA | -0.0637 ± 0.0084 |
| AGTTTAAA | 0.181 ± 0.021 |
| GCACGTAC | 0.0252 ± 0.017 |
| AATAAAAC | 0.223 ± 0.072 |
| ACGGGGCT | -0.148 ± 0.019 |
| CGATATAA | 0.24 ± 0.0019 |
| CTATTTCA | 0.126 ± 0.099 |
| ACAAGTAG | 0.00901 ± 0.018 |
| AGGACTCA | 0.0578 ± 0.11 |
| TGCCCCAA | 0.274 ± 0.016 |
| GTAAACTA | 0.175 ± 0.032 |
| GGTTGGCA | -0.0827 ± 0.032 |
| AATACAAC | 0.221 ± 0.053 |
| CATGATAG | 0.0923 ± 0.043 |
| ATAAAAAT | 0.16 ± 0.044 |
| AAACAATT | 0.252 ± 0.046 |
| AGTCTCGA | 0.0438 ± 0.016 |
| CAAAAGGC | 0.0445 ± 0.053 |
| AAAAATAA | 0.0898 ± 0.087 |
| CATGGCTC | 0.0571 ± 0.018 |
| AGACCCCC | -0.388 ± 0.063 |
| ATACCAGA | 0.118 ± 0.019 |
| CGGCGGGA | -0.183 ± 0.048 |
| AATCAGGA | 0.0255 ± 0.037 |

| Sequence | PBM 8-mer E-score |
| --- | --- |
| CTAGGACC | -0.182 ± 0.025 |
| ACCACGTG | 0.436 ± 0.012 |
| ATTACATC | 0.126 ± 0.094 |
| ATCCCCAC | 0.247 ± 0.038 |
| ATACAGTC | 0.0481 ± 0.076 |
| ATGAGGGA | 0.0977 ± 0.073 |
| CGTGGGTA | 0.0577 ± 0.045 |
| ACGCATGG | 0.13 ± 0.026 |
| CCCCTTTA | 0.1759 ± 0.0016 |
| GTAACAAC | 0.00768 ± 0.059 |
| AAATAGGC | 0.0753 ± 0.026 |
| ACACAAAC | 0.271 ± 0.025 |
| GCTATGCC | -0.00318 ± 0.017 |
| ATCATGTC | 0.25 ± 0.02 |
| GTCATATA | 0.207 ± 0.099 |
| CAATAGAA | 0.0449 ± 0.032 |
| ACTAGCAC | 0.0515 ± 0.15 |
| ATAATTCG | 0.221 ± 0.06 |
| ATGGTATA | 0.238 ± 0.028 |
| GCGCGCGA | 0.149 ± 0.071 |
| GCACATCC | 0.0732 ± 0.072 |
| AGCACGTC | -0.0658 ± 0.05 |
| CACTATAC | 0.25 ± 0.013 |
| GTAAATAA | 0.157 ± 0.059 |
| CGGGACGA | -0.1379 ± 0.00041 |

| Sequence | PBM 8-mer E-score |
| --- | --- |
| CAAATGAC | -0.036 ± 0.036 |
| TCATAGCA | 0.159 ± 0.02 |
| AAATTCTT | 0.0344 ± 0.11 |
| CTGAACAA | -0.00871 ± 0.029 |
| AAAAGGCG | 0.0426 ± 0.024 |
| ATCACGCG | 0.247 ± 0.015 |
| CGATCCTC | -0.0245 ± 0.032 |
| ATACTAGC | 0.117 ± 0.075 |
| AATATTTC | 0.0962 ± 0.04 |
| CGTTTCAA | -0.171 ± 0.036 |
| ATTGCGCA | 0.124 ± 0.033 |
| GTGTGAAA | 0.11 ± 0.0048 |
| AAATCCCT | -0.0147 ± 0.019 |
| ACGCATGA | 0.136 ± 0.0059 |
| GCAAGCAC | -0.00775 ± 0.028 |
| ATACTTTG | 0.185 ± 0.015 |
| GAGCATGA | 0.154 ± 0.055 |
| ATTTAATG | 0.122 ± 0.031 |
| CCCACGCG | 0.231 ± 0.014 |
| GTTGTTTA | 0.247 ± 0.0077 |
| ATAACAAG | 0.221 ± 0.044 |
| ACCTTATG | 0.0929 ± 0.036 |
| ATGTAATG | 0.134 ± 0.074 |
| ATGGTATC | 0.165 ± 0.011 |
| AGCTTAGG | -0.22 ± 0.016 |

| Sequence | PBM 8-mer E-score |
| --- | --- |
| ATAGCATC | 0.118 ± 0.015 |
| CGCATTAA | 0.0861 ± 0.014 |
| GCACGCGC | 0.331 ± 0.018 |
| AGTAGAAC | 0.0268 ± 0.014 |
| CCGCCCCG | 0.22 ± 0.037 |
| ATTAAATA | 0.0773 ± 0.0041 |
| TGATTGCA | 0.286 ± 0.081 |
| ATTCGACA | -0.0611 ± 0.091 |
| GTATAAAC | 0.0938 ± 0.044 |
| AGGTTCTA | -0.106 ± 0.0063 |
| AGTAATGG | 0.122 ± 0.043 |
| TAAGACGA | 0.118 ± 0.035 |
| CACTCAAG | 0.0104 ± 0.039 |
| AACATGCA | 0.205 ± 0.17 |
| ATAATTAA | 0.183 ± 0.096 |
| CCCAAAGC | -0.158 ± 0.047 |
| CAAACATG | 0.157 ± 0.079 |
| ACAAGAGA | -0.031 ± 0.039 |
| GTTAACAA | 0.239 ± 0.026 |
| CCCGTCCC | -0.0481 ± 0.028 |
| AGTATATC | -0.0248 ± 0.067 |
| TATCGACA | -0.0261 ± 0.032 |
| CGAATCAG | -0.0839 ± 0.076 |
| ATATATCG | 0.0892 ± 0.031 |
| ACCTGCCA | -0.188 ± 0.047 |

| Sequence | PBM 8-mer E-score |
| --- | --- |
| CGGTGTGC | -0.209 ± 0.041 |
| CTCCCAAA | 0.143 ± 0.084 |
| ATTTTATA | 0.264 ± 0.03 |
| GCGTAGGA | 0.112 ± 0.03 |
| CGGCCTTC | -0.124 ± 0.097 |
| GCGATCGC | 0.241 ± 0.049 |
| CACATCTG | -0.0474 ± 0.049 |
| CCTAGTAG | 0.00183 ± 0.043 |
| AAATGTTA | 0.156 ± 0.028 |
| ACGTGTGA | 0.113 ± 0.061 |
| AAAAGGTG | -0.103 ± 0.028 |
| ACCATGTG | 0.262 ± 0.03 |
| GTTGTATA | 0.167 ± 0.024 |
| AACACGCG | 0.213 ± 0.0048 |
| GCAGATCC | -0.0702 ± 0.063 |
| GGGAATGA | 0.26 ± 0.057 |
| GTGTGGCA | 0.0191 ± 0.059 |
| TACTTCAA | 0.243 ± 0.013 |
| CCGGCGGC | -0.269 ± 0.029 |
| CCCGTGCG | -0.119 ± 0.06 |
| CTCATGTC | -0.0319 ± 0.027 |
| CGATGACC | -0.245 ± 0.045 |
